Active and inactive are the calls of the source. The calls were made as follows: active = hit-call score of the fitted dose curve at least 0.9, where 1 is the maximum; inactive = score below 0.9.
Tests used:
[1] = ATG_GRE_CIS: Attagene CIS-FACTORIAL HepG2 Assay for human Glucocorticoid Response Elements (GRE) (AID 2282947); conditions: HepG2 GRE cis-reporter, Attagene multiplex mRNA; actives raise or lower the signal
Outline: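 Following 24 h chemical exposure of transiently transfected HepG2 cells, total RNA was reverse-transcribed and reporter cDNA amplified, fluorescently labelled and sized by capillary electrophoresis. Signal gain or loss was fitted relative to DMSO vehicle.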

[2] = ATG_M_32_CIS: Attagene CIS-FACTORIAL HepG2 Assay for M32 Transcription Factor (Internal Marker) (AID 2282949); conditions: HepG2 Attagene cis-factorial M32 reporter, mRNA; actives raise or lower the signal;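 also: background control marker of the multiplexed CIS panel rather than a real target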
Outline: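 HepG2 cells transiently transfected with multiplexed cis-regulated reporter units, dosed 24 h. Reporter mRNA quantified by RT-PCR, 6-FAM labelling, HpaI digestion and capillary electrophoresis; bidirectional fit vs DMSO.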

[3] = ATG_M_06_CIS: Attagene CIS-FACTORIAL HepG2 Assay for M06 Transcription Factor (Internal Marker) (AID 2282950); conditions: HepG2 Attagene CIS-FACTORIAL M06 internal marker reporter; actives raise or lower the signal
Outline: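 HepG2 liver cells, 24 h exposure. Reporter transcripts from transfected cis-element constructs quantified by RT-PCR/capillary electrophoresis fluorescence. Bidirectional curve fit against DMSO.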

[4] = target: Hepatocyte nuclear factor 6 (Homo sapiens) (UniProt Q9UBC0); experiment: ATG_HNF6_CIS: Attagene CIS-FACTORIAL HepG2 Assay for human Hepatocyte Nuclear Factor 6 (HNF6) (AID 2282952); conditions: HepG2 Attagene cis-factorial HNF6 reporter transcription; actives raise or lower the signal
Sequence of Hepatocyte nuclear factor 6 (Homo sapiens) (Q9UBC0 whole entry, looked up): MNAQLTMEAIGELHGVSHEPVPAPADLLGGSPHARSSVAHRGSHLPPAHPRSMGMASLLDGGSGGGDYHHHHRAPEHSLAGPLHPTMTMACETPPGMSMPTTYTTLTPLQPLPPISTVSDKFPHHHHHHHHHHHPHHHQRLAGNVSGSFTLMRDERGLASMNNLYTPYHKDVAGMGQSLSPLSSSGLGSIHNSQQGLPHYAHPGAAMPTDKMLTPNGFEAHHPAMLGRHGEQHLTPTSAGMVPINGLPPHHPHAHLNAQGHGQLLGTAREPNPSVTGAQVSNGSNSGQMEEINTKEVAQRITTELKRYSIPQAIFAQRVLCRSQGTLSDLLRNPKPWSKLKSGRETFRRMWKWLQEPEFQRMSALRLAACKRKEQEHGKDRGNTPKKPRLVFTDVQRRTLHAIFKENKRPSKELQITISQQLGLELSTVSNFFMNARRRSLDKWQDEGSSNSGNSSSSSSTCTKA
Outline: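 HepG2, transient MRTU transfection (cis promoters); 24 h chemical exposure; total RNA → oligo(dT) RT → PCR → 6-FAM labelling → HpaI cut → CE; bidirectional fit vs DMSO.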

[5] = target: Heat shock factor protein 1 (Homo sapiens) (UniProt Q00613); experiment: ATG_HSE_CIS: Attagene CIS-FACTORIAL HepG2 Assay for human Heat Shock Transcription Factor 1 (HSE) (AID 2282953); conditions: HepG2 HSE cis-reporter, Attagene RNA transcription; actives raise or lower the signal
Sequence of Heat shock factor protein 1 (Homo sapiens) (Q00613 whole entry, looked up, the tested form may be a part): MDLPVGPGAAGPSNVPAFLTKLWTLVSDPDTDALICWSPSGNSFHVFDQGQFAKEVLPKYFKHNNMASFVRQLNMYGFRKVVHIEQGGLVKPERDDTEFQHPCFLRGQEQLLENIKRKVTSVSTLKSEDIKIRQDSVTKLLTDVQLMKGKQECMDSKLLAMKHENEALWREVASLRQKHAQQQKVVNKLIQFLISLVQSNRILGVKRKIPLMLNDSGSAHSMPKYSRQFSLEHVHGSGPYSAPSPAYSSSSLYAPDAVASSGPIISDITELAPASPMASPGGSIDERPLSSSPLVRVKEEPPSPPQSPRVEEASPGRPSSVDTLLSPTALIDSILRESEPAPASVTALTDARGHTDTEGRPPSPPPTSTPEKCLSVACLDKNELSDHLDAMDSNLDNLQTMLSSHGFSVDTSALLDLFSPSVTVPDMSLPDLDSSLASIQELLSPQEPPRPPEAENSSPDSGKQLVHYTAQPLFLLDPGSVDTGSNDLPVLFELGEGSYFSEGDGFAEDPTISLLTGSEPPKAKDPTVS
Outline: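 Endogenous transcription factor activity captured via cis-promoter reporter units transfected into HepG2; treatment lasted 24 h. Fluorescence intensity of reporter fragments analysed with bidirectional curve fitting, DMSO baseline.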

[6] = ATG_MRE_CIS: Attagene CIS-FACTORIAL HepG2 Assay for human Metal Responsive Element (MRE) (AID 2282954); conditions: HepG2 MRE cis-reporter transcription, Attagene multiplex; actives raise or lower the signal
Outline: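 Step one: transfect HepG2 with cis-regulated reporter units. Step two: dose 24 h. Step three: isolate RNA, RT-PCR, 6-FAM label, HpaI digest, capillary electrophoresis. Fit bidirectionally to DMSO.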

[7] = ATG_PBREM_CIS: Attagene CIS-FACTORIAL HepG2 Assay for human Phenobarbital-responsive Enhancer Module (PBREM) (AID 2282955); conditions: HepG2 PBREM cis-reporter, Attagene multiplexed transcription; actives raise or lower the signal
Outline: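 Cells were transfected with cis-element reporter units and treated for 24 h, after which RNA was extracted and reporter transcripts measured by RT-PCR and capillary electrophoresis.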

Measured: outcome

CCC(C)CCCC(C)(C)O (stereo not drawn)
not listed: [7]
inactive: all other assays above

CCCCCCCCCCC(CO)CCCCCCCC (stereo not drawn)
not listed: [6]
inactive: all other assays above

CC1CC(OC(=O)c2ccccc2O)CC(C)(C)C1 (stereo not drawn)
not listed: [5]
inactive: all other assays above

From PubChem BioAssay (EPA / NIEHS)
